Data as given in the supplement of paper PMC3334620.
In all, about 33,000 sequences were measured (“E-score (-0.5 to 0.5)”: median about -0.012, highest 2% from about 0.27 on). This excerpt belongs to a sample that is enriched for the highest values.

These sequences were tested against T1, Vhr1 (UniProt P40522) (assay: PBM E-score (8-mer binding enrichment) (E-score (-0.5 to 0.5)); higher = stronger / more preferred TF binding). Details: protein concentration: 200 nM; construct: GST-full length.
T1 sequence: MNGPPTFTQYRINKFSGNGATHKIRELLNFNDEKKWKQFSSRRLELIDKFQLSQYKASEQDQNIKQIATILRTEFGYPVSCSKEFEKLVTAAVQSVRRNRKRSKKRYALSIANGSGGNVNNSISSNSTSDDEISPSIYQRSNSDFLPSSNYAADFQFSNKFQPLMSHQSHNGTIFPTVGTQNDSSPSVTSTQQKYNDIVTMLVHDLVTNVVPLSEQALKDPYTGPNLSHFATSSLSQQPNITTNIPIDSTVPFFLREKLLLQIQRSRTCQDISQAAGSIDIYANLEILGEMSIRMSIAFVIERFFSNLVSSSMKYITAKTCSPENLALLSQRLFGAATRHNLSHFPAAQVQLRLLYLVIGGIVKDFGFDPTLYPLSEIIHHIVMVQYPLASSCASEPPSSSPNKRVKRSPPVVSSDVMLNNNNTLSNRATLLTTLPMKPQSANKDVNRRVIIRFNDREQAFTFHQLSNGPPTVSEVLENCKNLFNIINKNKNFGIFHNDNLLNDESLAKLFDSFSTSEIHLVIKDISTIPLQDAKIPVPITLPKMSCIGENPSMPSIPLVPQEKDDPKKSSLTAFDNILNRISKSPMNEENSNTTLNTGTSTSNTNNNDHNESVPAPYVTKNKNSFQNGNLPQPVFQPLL
Method in brief: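 Using PURExpress in vitro transcription/translation, GST-tagged yeast transcription factors were made in full-length or DNA-binding-domain form. These were applied at about 100-200 nM to double-stranded universal all-10-mer Agilent arrays, and bound protein was detected with fluorescent anti-GST. Scans were normalised with masliner before the Universal PBM Analysis Suite assigned E-scores to ungapped eight-base words pooled with their reverse complements.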
AACACCGA was tested, and the “PBM E-score” value was 0.108.
AGTTAGTA was tested, and the “PBM E-score” value was 0.137.
ACCCATAT was tested, and the “PBM E-score” value was 0.296.
For GGTAATCA, the “PBM E-score” value was 0.288.
With CTTCGACA the “PBM E-score” value was -0.0949.
With CCGAATCG the “PBM E-score” value was 0.101.
In the case of CTGACTGA, the “PBM E-score” value is reported as 0.13.
In the case of GTGCGCGA, the “PBM E-score” value is reported as 0.0151.
With CCTGATTA the “PBM E-score” value was 0.158.
With AAGACTAG the “PBM E-score” value was -0.209.
For AACCCGTT, the “PBM E-score” value was -0.0686.
In the case of ATGACTGC, the “PBM E-score” value is reported as 0.41.
For ACACACGG, the “PBM E-score” value was 0.155.
With GCCCGCCC the “PBM E-score” value was 0.137.
For CTCAATCC, the “PBM E-score” value was -0.0448.
In the case of AAATCATT, the “PBM E-score” value is reported as -0.011.
AATGGTTC was tested, and the “PBM E-score” value was 0.212.
With CGAGTCTC the “PBM E-score” value was 0.0296.
For CAGTCAAG, the “PBM E-score” value was 0.0145.
With AAATCATA the “PBM E-score” value was 0.227.
In the case of ACATAACA, the “PBM E-score” value is reported as 0.0352.
With ACACTAAA the “PBM E-score” value was 0.238.
In the case of AGAGCGCC, the “PBM E-score” value is reported as -0.134.
